Out of some 2,200 compounds screened, about 1,200 (55%) were called active. No cut-off is given here; in the data, nearly all actives have IC50 up to about 92 µM. So high a share suggests a set chosen from earlier hits. The list shows a part of the results.
Experiment: counter assay for TAg ATPase ADP read-out – biochemical, ADP-Hunter, fluorescence, counter-screen (AID 2501);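 note: purified T antigen ATPase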
Conditions: series mostly up to 100 µM

Structure (SMILES) | IC50
O=C1CC(=O)N(Cc2ccco2)C(=S)N1 | inactive
CC(/C=N/n1c(-c2cccnc2)n[nH]c1=S)=C\c1ccccc1 | 38.8 µM (active)
Cc1c(Cl)cccc1NC(=S)N(CCN(C)C)C(C)c1ccco1 (configuration not stated) | inactive
Nc1ccc(OCC(O)C[n+]2ccc(CCS(=O)(=O)[O-])cc2)cc1 (configuration not stated) | 4.65 µM (active)
O=C1CCC(CCC(=O)N2CCCC(C(=O)c3cccc(C(F)(F)F)c3)C2)=NN1 (configuration not stated) | inactive
COC(=O)CC1SC(=O)NC1=Nc1ccc(O)cc1 (configuration not stated) | 4.34 µM (active)
COc1cc(-c2nnc(SCc3cc(=O)oc4cc(O)c(O)cc34)o2)cc(OC)c1OC | 11.6 µM (active)
C=CCNC(=S)Nc1ccc(N(C)C)cc1 | 1.99 µM (active)
COc1ccc(NC(=O)N2CCCC(C(=O)Nc3cccc(C)c3C)C2)cc1 (configuration not stated) | inactive
COC1=C(Nc2ccc(O)cc2)C(=O)c2ccccc2C1=O | 5.25 µM (active)
Cc1cc(C)c2nc(-c3ccco3)cc(C(=O)O)c2c1 | inactive
Cc1cc(C)c2c(=O)n(CC(=O)Nc3cccc(Cl)c3C)sc2n1 | inactive
O=S(=O)(Nc1c(O)ccc2ccccc12)c1ccc(F)cc1 | inactive
CC(C)CN(C)C(=O)CCc1nnc(Cc2cccc(C(F)(F)F)c2)o1 | inactive
CCN(CC)c1ccc(NC(=O)CSc2nnc3nc(C)cc(C)n23)cc1 | 2.92 µM (active)
NS(=O)(=O)c1ccc(N=Nc2c[nH]c(=O)c(O)c2)cc1 | 7.75 µM (active)
Cc1cc(C)nc(Nc2ccc(O)cc2)n1 | 3.35 µM (active)
Nc1ccc(O)c(C(=O)O)c1 | 8.29 µM (active)
Oc1ccc(-c2csc(Nc3cccc4ccccc34)n2)cc1O | 23.6 µM (active)
O=c1nc2s/c(=C\c3ccco3)c(=O)n2nc1Cc1ccc(F)cc1 | inactive
O=[N+]([O-])c1c(NCCO)cc(Sc2nc3ccccc3s2)c2nonc12 | inactive
COc1ccccc1C1/C(=C(/O)c2ccc(C)cc2)C(=O)C(=O)N1CC(C)O (configuration not stated) | inactive

Structure (SMILES) | IC50
COC(=O)C1=C(O)/C(=C\c2ccc(O)c(OC)c2)N=C1C | 3.81 µM (active)
O=C(O)c1ccccc1-c1c2cc(I)c(=O)c(I)c-2oc2c(I)c(O)c(I)cc12 | inactive
CN1CCc2[nH]c3ccc(C(=O)NN)cc3c2C1 | inactive
CN(C)c1ccc(N/C=C/C(=O)C(F)(F)F)cc1 | 8.86 µM (active)
N#C/C(=C\c1ccccc1OCc1ccc(C(=O)O)cc1)C(=O)Nc1ccc(O)cc1 | 5.71 µM (active)
COc1cc(/C=N/N=C2/C(=O)Nc3ccccc32)cc(OC)c1O | 5.67 µM (active)
O=C(Nc1ccc(O)cc1)C1CCCO1 (configuration not stated) | 5.34 µM (active)
O=C(COC(=O)COc1cccc(C(F)(F)F)c1)NC1CCCC1 | inactive
COc1cc(/C=N/NC(=O)C(C)n2nnc3ccccc32)ccc1O (configuration not stated) | 3.07 µM (active)
CCOc1ccc(N2C(=O)CC(N3CCOCC3)C2=O)cc1 (configuration not stated) | inactive
N#CC1(NC(=O)COC(=O)c2cc(O)c3ccccc3c2O)CCCCC1 | inactive
N=c1c2c(ncn1CCCO)Oc1ccc3ccccc3c1C2c1ccccc1 (configuration not stated) | inactive
CCS(=O)(=O)C1=NN2C(=N)/C(=C\c3ccc(OC(=O)c4ccco4)c(OC)c3)C(=O)N=C2S1 | 54.2 µM (active)
Cc1ccc2c(c1)NC(=O)c1cccnc1N2 | 4.54 µM (active)
Cc1ccc2oc(=O)c(/C=C(\O)CC(C)C)nc2c1 | 4.38 µM (active)
CN1C(=O)NC(c2ccc(O)cc2)C2=C1CN(c1ccc(O)cc1)C2=O (configuration not stated) | 4.84 µM (active)
CCSc1nc2ccccc2n1CC(=O)OC | inactive
Cc1cc(-c2nc3c4c5c(sc4[nH]c(=O)n3n2)CCC5)c(C)o1 | inactive
O=C(/C=C/c1ccco1)NCC1OCCc2ccccc21 (configuration not stated) | inactive
CC(C)(C)OC(=O)N/N=C/c1ccc(N2CCOCC2)s1 | 8.25 µM (active)
Cc1cc(=O)[nH]c(N/N=C/c2c[nH]c3ccccc23)n1 | 5.41 µM (active)
CCCCCC(=O)NNC1CC(=O)N(c2cccc(OCC)c2)C1=O (configuration not stated) | inactive

Structure (SMILES) | IC50
COc1cc(C(c2c(C)[nH][nH]c2=O)c2c(C)[nH][nH]c2=O)ccc1OC(C)C | 69 µM (active)
COc1ccc(C2CC(=O)N3CN(c4ccc(C)c(Cl)c4)CSC3=C2C#N)cc1 (configuration not stated) | inactive
COc1cc(/C=N/NC(=O)c2ccc(Cn3cc([N+](=O)[O-])cn3)o2)cc(Br)c1O | 8.55 µM (active)
O=Cc1coc2c(ccc3ccccc32)c1=O | 10.1 µM (active)
N#C/C(=C\c1ccc(O)c(O)c1)C(=O)NCc1ccccc1 | 7.7 µM (active)
COc1ccc(C(=O)Nc2ccc3c(c2)CCCN3C(=O)c2cccs2)c(OC)c1 | inactive
CC1=C/C(=N\OS(=O)(=O)c2ccccc2)C(C(C)C)=CC1=O | inactive
CCOc1cccc(=O)c2c(C)n(Cc3ccco3)c(C)c12 | inactive
CCn1c2ccccc2c2cc(NC(=O)CSc3nnc(C4CC4)n3Cc3ccco3)ccc21 | inactive
COc1ccc(N2CSC3=C(C#N)C(c4cc(OC)c(OC)cc4OC)CC(=O)N3C2)c(OC)c1 (configuration not stated) | 78.4 µM (active)
O=C(c1ccc(Cl)cc1)C1CCCN(C(=O)c2csnn2)C1 (configuration not stated) | inactive
CCOC(=O)N1CCN(C(=O)c2ccc3c(SCC(=O)O)c4c(nc3c2)CCCC4)CC1 | inactive
COc1cccc(/C=N/n2c(-c3cc(C)[nH]n3)n[nH]c2=S)c1O | 13.2 µM (active)
CCC1CCCCN1S(=O)(=O)c1ccc(NC(=O)c2nc(S(C)(=O)=O)ncc2Cl)cc1 (configuration not stated) | inactive
COc1cc(/C=N/NS(=O)(=O)c2ccc(C)c([N+](=O)[O-])c2)ccc1O | 8.36 µM (active)
CC(C)OCCCNC1=C(Cl)C(=O)c2ccccc2C1=O | inactive
C/C(=N\NC(=O)c1csc(C)c1C)c1ccc(C)s1 | inactive
Cc1cc(C)nc(NC(=O)c2ccc(Cl)cc2)n1 | inactive
O=C(NC1CCCCCC1)c1cccnc1Sc1ccc(Cl)cc1 | inactive
Cc1ccc(C2C=NN(c3ccccc3)C2=O)cc1 (configuration not stated) | 12.2 µM (active)
CCCN1C(=O)/C(=C/c2ccc(OCc3ccc(C(=O)O)cc3)c(OC)c2)NC1=S | inactive
COc1cc(C2C(C#N)=C(N)Oc3n[nH]c(-c4cccnc4)c32)cc(Br)c1O (configuration not stated) | 16.7 µM (active)

Structure (SMILES) | IC50
N=C1/C(=C\c2ccc(Br)o2)C(=O)N=C2SC(CC(=O)N3CCCCC3)=NN12 | inactive
Oc1ccc(C=Nc2ccc(N3CCOCC3)cc2)c(O)c1 | 2.33 µM (active)
O=C(N/N=C(\c1ccccc1)c1cccnc1)c1cc(O)ccc1O | 3.71 µM (active)
COc1ccc(N=Cc2c[nH][nH]c2=O)cc1 | 9.97 µM (active)
Cc1ccsc1/C=N/n1c(-c2cccnc2)n[nH]c1=S | 25 µM (active)
c1ccc(-c2csc(NNC3=NCCCCC3)n2)cc1 | 13.6 µM (active)
Cc1ccc(S(=O)(=O)Nc2c(O)ccc3ccccc23)cc1 | 70.6 µM (active)
O=C(CN1C(=O)S/C(=C\C=C\c2ccccc2)C1=O)Nc1ccc(C(=O)O)cc1 | inactive
COc1cc(/C=C2\SC(=S)N(NS(=O)(=O)c3ccc(C)cc3)C2=O)ccc1O | 8.48 µM (active)
CC1=C(C#N)C(=O)N(C2CCS(=O)(=O)C2)C(=O)/C1=C\c1ccco1 (configuration not stated) | 82 µM (active)
COc1cc(/C=N/NC(=O)C(=O)NCC2CCCO2)ccc1O (configuration not stated) | 4.13 µM (active)
CN1C=CC=C/C1=C(\C#N)c1nc2ccccc2[nH]1 | 4.36 µM (active)
Cc1ccc(C2=NOC(=O)/C2=C\c2ccccc2)cc1 | inactive
COc1ccc(-c2cc(-c3ccco3)[nH]c(=O)c2C#N)cc1OC | inactive
CCOC(=O)c1c(C)[nH]c(C)c1C(=O)CSc1nc2ccccc2[nH]1 | inactive
COc1cc(/C=C2\N=C3CCCCCN3C2=O)ccc1O | 3.83 µM (active)
O=C(O)c1cc(S(=O)(=O)O)cc(Nc2c3ccccc3nc3ccccc23)c1O | 14.7 µM (active)
Oc1cc2c(cc1O)C1c3ccc(O)c(O)c3OCC1(O)C2 (configuration not stated) | inactive
O=C(NNC(=O)c1ccccc1O)c1ccc(-c2ccc([N+](=O)[O-])cc2)o1 | inactive
CC(C)(C)NC(=O)NC(=O)CN1CCN(c2ccc(O)cc2)CC1 | 4.89 µM (active)
CCc1ccccc1N1CSC2=C(C#N)C(c3ccccc3F)CC(=O)N2C1 (configuration not stated) | inactive
O=C(CNC(=O)c1ccccc1)OCc1ccc([N+](=O)[O-])cc1 | inactive

Structure (SMILES) | IC50
CC(C)Oc1ccc(C(=O)Nc2ccc(N(C)C)cc2)cc1 | 12.1 µM (active)
COc1ccc(NS(=O)(=O)c2ccc3c(c2)[C@H]2C=CC[C@H]2[C@@H](c2ccc(C(=O)O)cc2)N3)cc1 | inactive
COc1ccc(C)cc1NC(=O)COC(=O)c1ccc([N+](=O)[O-])o1 | inactive
O=S(=O)(Nc1ccc2c(c1)nc1n2CCOC1)c1ccccc1 | inactive
CCOc1c(Br)cc(CNc2ccc(N3CCN(C(C)=O)CC3)cc2)cc1OC | 7.66 µM (active)
Cc1cc(NC(=O)CN2CCN(c3ccc(O)cc3)CC2)no1 | 4.08 µM (active)
O=S(=O)(Nc1ccc(O)cc1)c1cccc2cccnc12 | 4.75 µM (active)
CCN(CC)c1ccc(NC(=O)c2cnn(CC)c2)cc1 | 4.27 µM (active)
N#Cc1c(Nc2ccccc2C(F)(F)F)s[nH]c1=O | inactive
CCOC(=O)C1=C(N)n2c(s/c(=C\c3ccco3)c2=O)=C(C(=O)OCC)C1c1ccco1 (configuration not stated) | inactive
CNC(=O)c1ccc(-c2sc3nc(N4CCOCC4)c4c(c3c2N)CCCC4)o1 | 14.8 µM (active)
Cc1cc(C)c(S(=O)(=O)/N=C2/C=C(SCC(=O)O)C(=O)c3ccccc32)cc1C | inactive
CSc1cccc(NC(=O)CN2C(=O)c3ccccc3S2(=O)=O)c1 | inactive
N#C/C(=C\c1coc2ccc(O)cc2c1=O)C(=O)Nc1nc2ccccc2s1 | 80.4 µM (active)
CCOC(=O)CN1C(=O)CC(c2ccc([N+](=O)[O-])cc2)C1=O (configuration not stated) | inactive
CCOc1cc(/C=C2\C(=N)N3N=CSC3=NC2=O)ccc1OS(=O)(=O)c1ccccc1 | inactive
O=C(NC1CCCC1)C(c1ccc(F)cc1)N(Cc1ccc(F)cc1)C(=O)c1ccn[nH]1 (configuration not stated) | inactive
CCN(CC)c1ccc(NC(=O)CSc2nnc(N)s2)cc1C | 8.65 µM (active)
Cc1ccc2oc(=O)c(/C=C(\O)C(C)(C)C)nc2c1 | 6.56 µM (active)

Reference: PubChem BioAssay AID2501 (Southern Research Specialized Biocontainment Screening …, 2010)
